Screens from PubChem BioAssay.
Compounds with a hit are over-represented: about 3.6% of the library has one in this group of screens.
mHTT CaM bind: mHTT-calmodulin interaction abrogation. AlphaScreen His-mHTT/GST-CaM binding, luminescence. inhibition, % at 15 µM. 190,000 compounds, 3.6% hits. P42858
Pf apPOL block: Pf-apPOL DNA polymerase inhibition; inhibition, % at 10 µM; Recombinant Pf-apPOL, molecular beacon fluorescence, 1.5 h; AID 1794808; 210,000 compounds, 0.25% hits
Hits are given with their value. Cut-off read from the data, not from the text of the source: active = inhibition above about 50%; inactive = the rest.

For Cc1ccc(C)c(C(Nc2ccccn2)c2ccc3cccnc3c2O)c1 (centres undefined) the results were mHTT CaM bind 97.0 and Pf apPOL block inactive.
For CN(C)c1cc(Nc2ccccc2)c2c3c(onc13)-c1ccccc1C2=O the results were mHTT CaM bind 96 and Pf apPOL block inactive.
O=c1oc(=O)n(Cc2ccc(Cl)c(Cl)c2)c2ccccc12 was read as mHTT CaM bind 99 and Pf apPOL block inactive.
`Cc1cccc(NC(=O)C(=O)NCc2ccccn2)n1` gave mHTT CaM bind inactive and Pf apPOL block inactive.
`O=C(c1ccccc1Cl)N1CCc2c(nc3cc(-c4ccccc4)[nH]n3c2=O)C1` gave mHTT CaM bind inactive and Pf apPOL block inactive.
Screening CCc1ccc2oc(-c3cc(N=Cc4ccccc4[N+](=O)[O-])ccc3O)nc2c1 returned mHTT CaM bind inactive and Pf apPOL block inactive.
CCCCOc1ccc(C(=O)Nc2c3c(nn2-c2ccc(F)cc2)CS(=O)(=O)C3)cc1 was read as mHTT CaM bind inactive and Pf apPOL block inactive.
Screening CC1=NN(c2cccc(Cl)c2)C(=O)/C1=C/c1ccc(Br)c([N+](=O)[O-])c1 returned mHTT CaM bind 81 and Pf apPOL block inactive.
Cc1ccc(NC(=O)c2cc(S(=O)(=O)NC3CCCC3)ccc2F)cc1Cl was read as mHTT CaM bind inactive and Pf apPOL block inactive.
COc1ccc(C(=O)NCCc2c[nH]c3ccccc23)cc1 was read as mHTT CaM bind inactive and Pf apPOL block inactive.
For O=[N+]([O-])c1cc2c(cc1C=Nc1ccccc1)OCO2 the results were mHTT CaM bind 78 and Pf apPOL block inactive.
For CC(C)Sc1ccc(Cc2nnc(NC(=O)Cc3ccc(F)cc3)o2)cc1 the results were mHTT CaM bind inactive and Pf apPOL block inactive.
Screening CCN(C)c1cc2c(c3c1ccn3C)C1CCC2C1 (centres undefined) returned mHTT CaM bind 53 and Pf apPOL block inactive.
`O=c1[nH]c(SCc2ccccc2Cl)nc2c1CN(Cc1ccccc1)CC2` gave mHTT CaM bind inactive and Pf apPOL block inactive.
For COc1ccccc1/C=C1/SC(=Nc2ccccc2Cl)NC1=O the results were mHTT CaM bind inactive and Pf apPOL block inactive.
`O=Cc1cn(CC(=O)N2CCc3ccccc32)c2ccc(Br)cc12` gave mHTT CaM bind inactive and Pf apPOL block inactive.
Screening Cc1cc(O)c(C(C)C)cc1N=C1CSC(=O)N1 returned mHTT CaM bind 53 and Pf apPOL block inactive.
For CCN(CC)S(=O)(=O)c1ccc(C(=O)Nc2nnc(C)o2)cc1 the results were mHTT CaM bind inactive and Pf apPOL block inactive.
`CC(C)C(=O)NC(c1ccccc1Cl)c1ccc2cccnc2c1O` (centres undefined) gave mHTT CaM bind 100 and Pf apPOL block inactive.
For CN(CC#CCC(O)(c1ccccc1)c1ccccc1)Cc1ccccc1 the results were mHTT CaM bind 87 and Pf apPOL block inactive.
Screening CC(=O)N1CCCOC1c1ccc([N+](=O)[O-])cc1 (centres undefined) returned mHTT CaM bind inactive and Pf apPOL block inactive.
Cc1cc(I)ccc1NC(=O)COc1ccccc1C was read as mHTT CaM bind inactive and Pf apPOL block inactive.
`COc1ccc(NC(=O)CSc2cccc3cccnc23)c([N+](=O)[O-])c1` gave mHTT CaM bind inactive and Pf apPOL block inactive.
`N#CC1=C(N)OC2=C(C(=O)CC(c3ccccc3)C2)C1c1ccccc1F` (centres undefined) gave mHTT CaM bind inactive and Pf apPOL block inactive.
`O=[N+]([O-])c1cccc(Nc2nc(-c3ccncc3)cs2)c1` gave mHTT CaM bind inactive and Pf apPOL block inactive.
For Cc1ccc2cccc(I)c2n1 the results were Pf apPOL block inactive.
Screening Cc1ccc(C2(O)NC(S)=C(C#N)C(c3ccc(F)cc3)C2[n+]2ccccc2)cc1 (centres undefined) returned mHTT CaM bind 82 and Pf apPOL block inactive.
`Cc1ccccc1OCc1nc(C#N)c(NCCCn2ccnc2)o1` gave mHTT CaM bind inactive and Pf apPOL block inactive.
Screening CC(C)(C)c1ccc(OCC(=O)Nc2ccc(S(=O)(=O)N3CCOCC3)cc2)cc1 returned mHTT CaM bind inactive and Pf apPOL block inactive.
`COc1cccc(OC)c1C(=O)N1CCN(C(=O)c2ccco2)CC1` gave mHTT CaM bind inactive and Pf apPOL block inactive.
For Cn1cccc1C(=O)N1CCC(CCOc2ccccc2)CC1 the results were mHTT CaM bind 58 and Pf apPOL block inactive.
`Cc1ccc(C)c(-c2nn(-c3ccccc3)cc2C=NC2CCS(=O)(=O)C2)c1` (centres undefined) gave mHTT CaM bind inactive and Pf apPOL block inactive.
Cc1nc2cc(NC(=O)c3cccc(NS(=O)(=O)c4ccccc4)c3)ccc2s1 was read as mHTT CaM bind inactive and Pf apPOL block inactive.
For O=C1C(Nc2ccccc2)=CC(c2ccccc2[N+](=O)[O-])N1c1ccccc1 (centres undefined) the results were mHTT CaM bind 66 and Pf apPOL block inactive.
`COc1ccc(-c2ccc(C(=O)N3CCCCC3)s2)c(OC)c1OC` gave mHTT CaM bind inactive and Pf apPOL block inactive.
Screening Cc1ccccc1NC(=O)CN1CCC(c2nc(-c3ccncc3)no2)CC1 returned mHTT CaM bind inactive and Pf apPOL block inactive.
Screening NC(=NOC(=O)Nc1ccccc1)c1ccc(OCc2ncc(C(F)(F)F)cc2Cl)cc1 returned Pf apPOL block inactive.
For CC(=O)N1CCN(CC(=O)N2N=C(c3ccc(F)cc3)CC2c2ccccc2)CC1 (centres undefined) the results were mHTT CaM bind inactive and Pf apPOL block inactive.
COc1ccc(N2CCN(CC(O)COc3c(OC)cccc3OC)CC2)cc1 (centres undefined) was read as mHTT CaM bind inactive and Pf apPOL block inactive.
For CCn1ccc2oc(C)c(C(=O)N3CCN(c4cccc(Cl)c4)CC3)c2c1=O the results were mHTT CaM bind 94 and Pf apPOL block inactive.
Cc1ccccc1C(=O)N1CCCC2(C1)Nc1ccccc1NC2=NC(C)(C)C (centres undefined) was read as mHTT CaM bind inactive and Pf apPOL block inactive.
`COc1ccccc1NC(=O)N1CCc2c(c(COCc3cccc(F)c3)nn2C)C1` gave mHTT CaM bind inactive and Pf apPOL block inactive.
Screening CC1=CC(=O)C=CC1=NC(=NS(=O)(=O)c1ccc(C)cc1)c1ccccc1 returned mHTT CaM bind 58.0 and Pf apPOL block inactive.
For Nc1nccn(Cc2ccc(F)cc2F)c1=O the results were mHTT CaM bind inactive and Pf apPOL block inactive.
For COc1ccc(-c2csc(Nc3ccccc3OC)n2)cc1F the results were mHTT CaM bind inactive and Pf apPOL block inactive.
COc1ccc2c(c1)N1CCN(c3ccc(C)cc3)CC1C(C(=O)NC1CC1)C2 (centres undefined) was read as mHTT CaM bind 65 and Pf apPOL block inactive.
`CC(=O)c1cccc(NC(=O)Cc2c(C)nc(SCc3cccc(Cl)c3)[nH]c2=O)c1` gave mHTT CaM bind 51.2 and Pf apPOL block inactive.
`CN(C)c1ccc(C(CNC(=O)C(=O)NCC2CCCO2)N2CCc3ccccc32)cc1` (centres undefined) gave mHTT CaM bind 65 and Pf apPOL block inactive.
For CCC(=O)N(C)CC(=O)N1N=C(c2cccs2)CC1c1ccc(C)cc1 (centres undefined) the results were mHTT CaM bind inactive and Pf apPOL block inactive.
